Measured values: the supplement of paper PMC9135407
Several values for one entry are separate records, joined by “and”; a condition that tells them apart may be missing. Equal entries are not always repeated. Structures can show the parent of a compound that is named as a salt. Among all 5,800 compounds or so, about 620 (11%) showed activity. The full list was thinned out, with actives kept by preference. A number with no mark means an inactive call.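 Rule for the calls: active = score above a cut-off or among the top three wells of a plate; in these data no inactive exceeds 0.85.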

Test system: primary human hepatic stellate cells (donor 1)
Assay: scaled lipid accumulation score (0 = DMSO-like, 1 = nortriptyline-like); higher = stronger HSC inactivation (lipid re-accumulation), active = hit call of the paper
Details: 48 h
[1] = library stock concentration: 10 mM
[2] = library stock concentration: 1 mM
[3] = library stock concentration: 3.33 mM
[4] = library stock concentration: 80 uM
[5] = library stock concentration: 400 uM
[6] = library stock concentration: 2 mM

In the case of `O=C(O)C1CSCN1` (stereo not drawn), the “scaled lipid accumulation score” value [1] is reported as no more than 0.

In the case of `COc1c(OC)c2occc2c2oc(=O)ccc12` [Pimpinellin], the “scaled lipid accumulation score” value [1] is reported as no more than 0.

`O=C(O)CCC/C=C/C[C@@H]1[C@@H](/C=C/[C@@H](O)COc2cccc(C(F)(F)F)c2)[C@H](O)C[C@@H]1O` [5-trans Fluprostenol] was tested, and the “scaled lipid accumulation score” value [2] was 0.008.

`c1ccc(CN(CC2=NCCN2)c2ccccc2)cc1` [Antazoline phosphate] was tested, and the “scaled lipid accumulation score” value [1] was 0.143.

With `c1ccc(CN(CC2=NCCN2)c2ccccc2)cc1` [Antazoline hydrochloride] the “scaled lipid accumulation score” value was 0.544 and the “scaled lipid accumulation score” value [1] was 0.11.

With `c1ccc(CN(CC2=NCCN2)c2ccccc2)cc1` [Antazoline HCl] the “scaled lipid accumulation score” value [3] was no more than 0 and the “scaled lipid accumulation score” value [1] was 0.363.

In the case of `CC(C)COCC(CN(Cc1ccccc1)c1ccccc1)N1CCCC1` (stereo not drawn) [Bepridil hydrochloride], the “scaled lipid accumulation score” value is reported as 0.677, the “scaled lipid accumulation score” value (library stock concentration: 5 mM) is reported as 0.569 and the “scaled lipid accumulation score” value [1] is reported as 0.175 and 0.195.

For `CC(C)COCC(CN(Cc1ccccc1)c1ccccc1)N1CCCC1.Cl` (stereo not drawn), the “scaled lipid accumulation score” value (library stock concentration: 12.4 mM) was 0.96 (active).

With `Nc1cc2c(ncn2CCOCP(=O)(O)O)c(=O)[nH]1` [PMEG hydrate] the “scaled lipid accumulation score” value [1] was no more than -0.055.

With `C=CCNC1=C2C[C@@H](C)C[C@H](OC)[C@H](O)[C@@H](C)/C=C(\C)[C@H](OC(N)=O)[C@@H](OC)/C=C\C=C(/C)C(=O)NC(=CC1=O)C2=O` [17-AAG (Tanespimycin)] the “scaled lipid accumulation score” value [3] was 0.613.

`CO[C@H]1C=CC=C(C)C(=O)NC2=CC(=O)C(NCCN(C)C)=C(C[C@@H](C)C[C@H](OC)[C@H](O)[C@@H](C)C=C(C)[C@@H]1OC(N)=O)C2=O.Cl` [17-DMAG (Alvespimycin) HCl] was tested, and the “scaled lipid accumulation score” value [1] was 1.24 (active).

With `COC1=C2C[C@@H](C)C[C@H](OC)[C@H](O)[C@@H](C)/C=C(\C)[C@H](OC(N)=O)[C@@H](OC)/C=C\C=C(/C)C(=O)NC(=CC1=O)C2=O` [Geldanamycin] the “scaled lipid accumulation score” value [3] was 0.54, the “scaled lipid accumulation score” value (library stock concentration: 8.9 mM) was 0.573 and the “scaled lipid accumulation score” value [1] was 0.493.

With `C=CCNC1=C2C[C@@H](C)C[C@H](OC)[C@H](O)[C@@H](C)C=C(C)[C@H](OC(N)=O)[C@@H](OC)C=CC=C(C)C(=O)NC(=CC1=O)C2=O` [17-AAG (Tanespimycin)] the “scaled lipid accumulation score” value [1] was 0.873 (active).

In the case of `CO[C@H]1/C=C\C=C(/C)C(=O)NC2=CC(=O)C(NCCN(C)C)=C(C[C@@H](C)C[C@H](OC)[C@H](O)[C@@H](C)/C=C(\C)[C@@H]1OC(N)=O)C2=O` [17-DMAG (Alvespimycin) HCl], the “scaled lipid accumulation score” value [3] is reported as 0.404.

For `CCCCC[C@H](O)/C=C/[C@@H]1[C@@H](C/C=C/CCCC(=O)O)[C@H](O)C[C@H]1O` [5-trans Prostaglandin F2.beta.], the “scaled lipid accumulation score” value [2] was no more than 0.

`O=C1OC(O)C(c2cc3ccccc3s2)=C1Br` (stereo not drawn) was tested, and the “scaled lipid accumulation score” value [2] was 0.04.

For `O=C1O/C(=C/Br)CC[C@H]1c1cccc2ccccc12` [(S)-Bromoenol lactone], the “scaled lipid accumulation score” value [2] was 0.103.

`COc1cc(N)c(Cl)cc1C(=O)OCCCN1CCCCC1` was tested, and the “scaled lipid accumulation score” value [1] was 0.126.

With `COc1cc(OC)c(C(=O)CCCN2CCCC2)c(OC)c1` [Buflomedil HCl] the “scaled lipid accumulation score” value [3] was no more than 0 and the “scaled lipid accumulation score” value [1] was no more than 0.

`COc1cc(C(=O)OCCCN2CCCN(CCCOC(=O)c3cc(OC)c(OC)c(OC)c3)CC2)cc(OC)c1OC.Cl.Cl` was tested, and the “scaled lipid accumulation score” value [1] was 0.84 (active).

`COc1cc(C(=O)NCCCCCC(=O)O)cc(OC)c1OC` [Capobenic acid] was tested, and the “scaled lipid accumulation score” value (library stock concentration: 6.1 mM) was no more than 0.

With `COc1cc(C(=O)OCCCN2CCCN(CCCOC(=O)c3cc(OC)c(OC)c(OC)c3)CC2)cc(OC)c1OC.Cl.Cl` [Dilazep dihydrochloride] the “scaled lipid accumulation score” value [1] was 1.06 (active).

`COc1cc(C(=O)N2CCOCC2)cc(OC)c1OC` [Trimetozine] was tested, and the “scaled lipid accumulation score” value (library stock concentration: 7.1 mM) was no more than 0.

With `COc1cc(OC)c(C(=O)CCCN2CCCC2)c(OC)c1` [Buflomedil hydrochloride] the “scaled lipid accumulation score” value was 0.025.

With `COc1cc(C(=O)OCCC[NH+]2CCC[NH+](CCCOC(=O)c3cc(OC)c(OC)c(OC)c3)CC2)cc(OC)c1OC.[Cl-].[Cl-]` [Dilazep hydrochloride] the “scaled lipid accumulation score” value [1] was 0.951 (active).

`COc1cc(OC)c(C(=O)CCCN2CCCC2)c(OC)c1` was tested, and the “scaled lipid accumulation score” value [1] was no more than 0.

In the case of `COc1cc(C(=O)OCCCN2CCCN(CCCOC(=O)c3cc(OC)c(OC)c(OC)c3)CC2)cc(OC)c1OC` [Dilazep dihydrochloride], the “scaled lipid accumulation score” value is reported as 0.164.

For `COc1cc(N)c(Cl)cc1C(=O)OCCN1CCCCC1`, the “scaled lipid accumulation score” value [1] was no more than -0.007.

`CC1(C)CCCC2(C)C1CCC1(C)OC(=O)CC12` (stereo not drawn) [Sclareolide] was tested, and the “scaled lipid accumulation score” value [3] was no more than 0 and the “scaled lipid accumulation score” value [1] was 0.09.

For `NC(=O)c1ccc(N(C(N)=O)c2c(F)cccc2F)nc1-c1ccc(F)cc1F`, the “scaled lipid accumulation score” value [4] was no more than -0.001, the “scaled lipid accumulation score” value [5] was ≤ -0.001 and ≤ -0.005 and the “scaled lipid accumulation score” value [6] was ≤ -0.001 and 0.083. The “scaled lipid accumulation score” value [3] was no more than 0 and the “scaled lipid accumulation score” value [1] was ≤ 0 and 0.012 and ≤ -0.005.

With `CCCCC[C@H](O)/C=C/[C@H]1[C@H](O)CC(=O)[C@@H]1C/C=C\CCCC(=O)NC(CO)CO` [Prostaglandin E2 serinol amide] the “scaled lipid accumulation score” value [2] was no more than 0.

With `CCN[C@@H]1C[C@H](N)[C@@H](O[C@H]2OC(CN)=CC[C@H]2N)[C@H](O)[C@H]1O[C@H]1OC[C@](C)(O)[C@H](NC)[C@H]1O` [Netilmicin sulfate] the “scaled lipid accumulation score” value (library stock concentration: 3 mM) was no more than 0.

With `CC1=C(/C=C/C(C)=C\C=C\C(C)=C\C(=O)O)C(C)(C)CCC1` [9-cis Retinoic acid] the “scaled lipid accumulation score” value [2] was no more than -0.021.

For `NC1C=CC=C(C(=O)O)C1` (stereo not drawn) [Gabaculine hydrochloride], the “scaled lipid accumulation score” value [1] was no more than 0.

With `CCCCC[C@H](O)/C=C/C1=C(CCCCCCC(=O)O)C(=O)CC1` [Prostaglandin B1] the “scaled lipid accumulation score” value [2] was ≤ 0 and ≤ -0.021.

In the case of `O=C(NC[C@H]1CN(c2ccc(N3CCOCC3=O)cc2)C(=O)O1)c1ccc(Cl)s1` [Rivaroxaban], the “scaled lipid accumulation score” value [3] is reported as no more than 0 and the “scaled lipid accumulation score” value [1] is reported as no more than 0.

In the case of `Cc1ccccc1N=Nc1ccc(NC(=O)c2ccnn2C)c(C)c1`, the “scaled lipid accumulation score” value [1] is reported as no more than -0.006.

`Cc1[nH]c(/C=C2\C(=O)Nc3ccccc32)c(C)c1CCC(=O)O` [SU-6668 (TSU-68, Orantinib) (2 mM)] was tested, and the “scaled lipid accumulation score” value [6] was 0.047.

`CCN(CC)CCNC(=O)c1c(C)[nH]c(/C=C2\C(=O)Nc3ccc(F)cc32)c1C` was tested, and the “scaled lipid accumulation score” value [5] was 0.189 and the “scaled lipid accumulation score” value [1] was 0.43.

`Cc1[nH]c(/C=C2\C(=O)Nc3ccccc32)c(C)c1CCC(=O)O` [TSU-68 (SU6668, Orantinib)] was tested, and the “scaled lipid accumulation score” value [3] was no more than 0 and the “scaled lipid accumulation score” value [1] was no more than 0.

For `CCN(CC)CCNC(=O)c1c(C)[nH]c(/C=C2\C(=O)Nc3ccc(F)cc32)c1C` [Sunitinib malate], the “scaled lipid accumulation score” value [4] was no more than -0.009, the “scaled lipid accumulation score” value [5] was no more than -0.009 and the “scaled lipid accumulation score” value [1] was ≤ -0.07 and 0.421.

With `CCN(CC)CCNC(=O)c1c(C)[nH]c(/C=C2\C(=O)Nc3ccc(Cl)cc32)c1C` the “scaled lipid accumulation score” value [3] was 0.556.

`CCN(CC)CCNC(=O)c1c(C)[nH]c(/C=C2\C(=O)Nc3ccc(F)cc32)c1C.O=C(O)C[C@H](O)C(=O)O` was tested, and the “scaled lipid accumulation score” value [6] was 1.66 (active).

For `CCOC(=O)c1c(C)[nH]c(/C=C2\C(=O)Nc3ccccc32)c1C` [VEGF Receptor 2 Kinase Inhibitor I], the “scaled lipid accumulation score” value [3] was no more than 0.

In the case of `Cc1[nH]c(/C=C2\C(=O)Nc3ccccc32)c(C)c1CCC(=O)O` [SU-6668 (TSU-68, Orantinib) (10 mM)], the “scaled lipid accumulation score” value [1] is reported as 0.012.

For `Cc1[nH]c(/C=C2\C(=O)Nc3ccccc32)c(C)c1CCC(=O)O`, the “scaled lipid accumulation score” value [1] was 0.019.

For `Cc1[nH]c(/C=C2\C(=O)Nc3ccccc32)c(C)c1CCC(=O)O` [SU-6668 (TSU-68, Orantinib) (0.4 mM)], the “scaled lipid accumulation score” value [5] was 0.175.

`CCN(CC)CCNC(=O)c1c(C)[nH]c(/C=C2\C(=O)Nc3ccc(F)cc32)c1C` [Sunitinib Malate] was tested, and the “scaled lipid accumulation score” value [3] was 0.775 and the “scaled lipid accumulation score” value [1] was 0.432.

`CCN(CC)CCNC(=O)c1c(C)[nH]c(/C=C2\C(=O)Nc3ccc(F)cc32)c1C.O=C(O)C[C@H](O)C(=O)O` [Sunitinib malate] was tested, and the “scaled lipid accumulation score” value [6] was 0.997 (active).

For `CCC=CCC=CCC=CCC=CCCCCCCC(=O)O` [.omega.-3 Arachidonic Acid], the “scaled lipid accumulation score” value [2] was no more than 0.

For `CCN(CC)CCN(Cc1ccc(-c2ccc(C(F)(F)F)cc2)cc1)C(=O)Cn1c(SCc2ccc(F)cc2)nc(=O)c2c1CCC2`, the “scaled lipid accumulation score” value [3] was 0.746 and the “scaled lipid accumulation score” value [1] was 0.058.

In the case of `COc1ccc(-c2coc3cc(O)ccc3c2=O)cc1` [Formononetin], the “scaled lipid accumulation score” value [3] is reported as no more than 0 and the “scaled lipid accumulation score” value [1] is reported as ≤ 0 and ≤ -0.027.

For `Nc1ccc2cn[nH]c2c1`, the “scaled lipid accumulation score” value [1] was no more than 0.

With `CC(C)(CO)[C@@H](O)C(=O)NCCC(=O)NCCSSCCNC(=O)CCNC(=O)[C@H](O)C(C)(C)CO` the “scaled lipid accumulation score” value [1] was no more than 0.

For `COC(=O)C1=C(C)NC(C)=C(C(=O)OCCCN2CCC(c3ccccc3)(c3ccccc3)CC2)[C@H]1c1cccc([N+](=O)[O-])c1` [(S)-(+)-Niguldipine hydrochloride], the “scaled lipid accumulation score” value [1] was no more than -0.006.

With `COC(=O)C1=C(C)NC(C)=C(C(=O)OCCCN2CCC(c3ccccc3)(c3ccccc3)CC2)[C@H]1c1cccc([N+](=O)[O-])c1` [Niguldipine] the “scaled lipid accumulation score” value (library stock concentration: 7.7 mM) was no more than -0.021.

`Cl.N#Cc1ccc2[nH]cc(CCCCN3CCN(c4ccc5oc(C(N)=O)cc5c4)CC3)c2c1` [Vilazodone HCl] was tested, and the “scaled lipid accumulation score” value [1] was 1.1 (active).

With `N#Cc1ccc2[nH]cc(CCCCN3CCN(c4ccc5oc(C(N)=O)cc5c4)CC3)c2c1` [Vilazodone HCl] the “scaled lipid accumulation score” value [3] was 0.512.
